# Bioassay records deposited in PubChem BioAssay by Sanford-Burnham Center for Chemical Genomics.
# tim23-1 inh – tim23-1 yeast growth inhibition. S. cerevisiae tim23-1 growth, BacTiter-Glo luminescence, 24 h. inhibition, % at 20 µM. 330,000 compounds, 1.3% hits. AID 463212;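 active means growth inhibition of the mutant yeast at or above 50%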;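 further: temperature-sensitive mutant grown at 25 °C; plate controls were DMSO-treated mutant yeast for no effect and medium wells lacking yeast for full effect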
# Mdm2-MdmX inh – human Mdm2/MdmX binding inhibition; 330,000 compounds, 3% hits; inhibition, % at 8 µM; O15151+Q00987; SaOS-2 split-luciferase Mdm2/MdmX complementation, luminescence;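 active means inhibition of at least 50% at 8 µM in the primary screen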
# TIM10 inh – inhibits growth of TIM10 yeast strain; 330,000 compounds, 1.4% hits; inhibition, % at 10 µM; S. cerevisiae TIM10 strain growth, BacTiter-Glo luminescence, 24 h; AID 463195;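 active means inhibition of 40% or more at the single tested concentration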;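 further: wild-type TIM10 isogenic control strain grown at permissive 25 °C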
# MPTP inh – inhibitors of mitochondrial permeability transition pore | isolated mouse mitochondria, Ca2+ swelling absorbance, 30 min | inhibition, % at 10 µM | 360,000 compounds, 1.4% hits | AID 602449;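 active means inhibition of 50% or more, scaled per plate between neutral and stimulator controls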;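 further: 0% = DMSO wells given calcium and 100% = 1 mM EGTA wells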
# tim10-1 inh – inhibits growth of tim10-1 mutant yeast; inhibition, % at 20 µM; S. cerevisiae tim10-1 ts strain growth, BacTiter-Glo, 24 h; 330,000 compounds, 2.2% hits; AID 463190;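 active means inhibition of at least 40%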;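 further: mutant grown at 25 °C; 0% = DMSO wells with yeast and 100% = wells holding no yeast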
# tim10-1 confirm – confirmation of tim10-1 mutant yeast growth inhibitors | shares compounds with tim10-1 inh | S. cerevisiae tim10-1 ts strain growth, BacTiter-Glo, 24 h | inhibition, % at 20 µM | 7,400 compounds, 56% hits | AID 463213;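 active means inhibition of yeast growth at or above a set limit in either of two repeat tests at 20 µM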;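 further: tim10-1 mutant grown at permissive 25 °C to find synthetic lethal compounds; 0% = DMSO yeast wells and 100% = medium wells without yeast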
# * marks the source's active call; other numbers are inactive results; / = not tested or not shown. Most compounds without a hit are left out; they make up all but 6.3% or so of the library.
SMILES,tim23-1 inh,Mdm2-MdmX inh,TIM10 inh,MPTP inh,tim10-1 inh,tim10-1 confirm
Cc1cccc(C)c1NC(=O)c1cc(-c2ccccn2)nc2ccccc12,33.4,15.8,17.5,-0.4,40.8*,26.8
C/C=C(/C)C(=O)O[C@@H]1c2c(ccc3ccc(=O)oc23)OC(C)(C)[C@@H]1OC(C)=O,42.6,20.2,17.6,-0.7,21.1,/
CCN1C[C@@H]2[C@@H]3C(=O)N(C)C(=O)[C@@H]3[C@](Cc3ccccc3)(C1=O)N2C(=O)c1ccc(F)cc1,/,/,/,-0.7,/,/
Cc1cc(N=Nc2ccc(Cl)cc2)cc(CN2CCCC2)c1O,24.8,-3.8,24.6,-1.4,44.5*,26.9
O=C(c1ccc(Cl)cc1)[C@@H]1[C@@H]2C(=O)N(c3ccccc3)C(=O)[C@@H]2C2c3ccccc3C=NN21 (stereo partly specified),40.8,3.6,15.3,-0.8,40.1*,23.0
CCn1cc(Br)c(C(=O)Nc2ccc(C(=O)OC(C)C)cc2)n1,42.2,-20.0,38.1,0.6,41.1*,33.5*
CCOC(=O)c1sc(NC(=O)c2ccc(C)s2)cc1C,40.4,-231.6,28.0,-0.1,-3.1,/
c1ccc2c(c1)ccc1nnc(SCc3ccc4c(c3)OCO4)n12,40.4,-0.7,5.0,-0.3,42.0*,19.9
COc1cc(/C=C2\CCc3ccccc3C2=O)cc(OC)c1OC,45.9,27.0,38.7,3.3,30.1,/
CCCCc1ccc(-c2csc(/C(C#N)=C\c3ccc(C)o3)n2)cc1,14.5,-21.4,-0.6,14.5,5.3,/
CCCC[C@@H]1CNC(=S)N1CC1CCCCC1,31.6,-25.6,20.4,1.4,24.3,/
CCOC(=O)C(=O)N(C)c1c(CC)nc2c(OCCC3CCCCC3)cccn12,/,/,/,-0.7,/,/
Cc1cc2nc(-c3ccc4c(c3)CCC4)ccn2n1,18.8,-9.4,-22.9,-1.0,41.0*,19.9
Cc1nn(-c2ccccc2)c2c1C(c1ccco1)C(C#N)=C(N)O2 (stereo unspecified),24.3,-1.3,8.5,0.6,7.1,/
Cc1ccn(CCC(=O)N2CCCC(N3CCN(c4ccccc4C)CC3)C2)n1 (stereo unspecified),/,/,/,-1.6,/,/
C(=NN=C(NN=Cc1cccs1)NN=Cc1cccs1)c1cccs1,/,/,/,1.9,/,/
C/C(=N\OC(=O)NC(C)C)c1sc(-c2ccc(Cl)cc2)nc1C,23.4,-91.3,17.8,-0.9,45.0*,41.8*
CC1(C)Cc2ccccc2/C(=C/C(=O)N2CCCCCC2)N1,31.8,27.7,36.9,2.0,42.5*,40.2*
COCCNC(=O)C1CCCN(Cc2ccccc2-c2ccccc2)CC1 (stereo unspecified),/,/,/,-0.8,/,/
CC1=C(C(=O)N(C)C)CC(CC(=O)NC2CCCC2)C(=O)N1Cc1ccccc1 (stereo unspecified),/,/,/,-0.1,/,/
O=c1c2[nH]c3ccc(F)cc3c2nc2n1CCCS2,32.0,20.3,18.3,0.8,40.8*,22.6
Nc1cccc(Nc2nc(OC(C(F)(F)F)C(F)(F)F)nc(OC(C(F)(F)F)C(F)(F)F)n2)c1,27.6,25.7,24.2,20.0,43.0*,38.4*
CC(C)=C1C2CCC1C(C(=O)NCCc1ccccc1)C2C(=O)O (stereo unspecified),28.5,9.0,1.4,0.2,44.1*,22.8
O=C(Nc1cccc(S(=O)(=O)N2CCOCC2)c1)c1ccc2ccccc2n1,46.3,9.0,22.4,4.2,27.0,/
COc1cccc(-c2noc(N)c2C#N)c1,36.1,15.3,31.5,-1.7,52.0*,44.2*
SMILES,tim23-1 inh,Mdm2-MdmX inh,TIM10 inh,MPTP inh,tim10-1 inh,tim10-1 confirm
CCCC(=O)N(CCN1CCOCC1)c1nc2c(C)ccc(C)c2s1,29.1,17.4,4.6,2.4,42.3*,-4.0
CCN(CC)c1ccc(S(=O)(=O)N2CCOCC2)cc1NC(=O)CN1CCc2ccccc2C1,10.7,22.1,30.6,7.2,49.9*,9.9
CC(=O)Nc1sc(N/N=C\c2ccccc2)nc1-c1cccs1,19.8,-2.6,16.6,1.1,30.9,/
C=CCn1c(N)c(C(=O)OCCC)c2nc3ccccc3nc21,12.5,5.6,-12.2,-8.6,-0.3,/
Cc1ccc(/C(N)=N/OC(=O)Cc2ccccc2)cc1,27.8,-82.2,39.6,-0.9,33.0,/
Clc1ccc(Cl)c2sc(N3CCCC3)nc12,45.6,-12.8,23.7,-2.5,47.5*,36.6*
O=C(c1ccc(-c2cccc(Cl)c2Cl)o1)N1CCOCC1,38.8,-173.9,22.5,0.6,44.3*,41.8*
CC(C)CC1Nc2ncnc(N3CCCCC3)c2N(Cc2ccc(Br)cc2)C1=O (stereo unspecified),37.1,18.9,37.9,0.5,40.8*,32.2*
CCOCCC(=O)Nc1ccc2c(c1)c(=O)n(C)n2Cc1cccc(C(F)(F)F)c1,/,/,/,0.0,/,/
O=C(Nc1ccccn1)C(c1ccccc1)c1ccccc1,/,/,/,-1.1,/,/
CCC(C)(C)C1CCc2[nH]nc(C(=O)NCc3ccc(OC)cc3)c2C1 (stereo unspecified),31.5,33.2,-0.2,-0.5,18.7,/
Cc1ccc(N(CC(=O)N2CCN(c3ccc(F)cc3)CC2)S(=O)(=O)c2c(C)noc2C)cc1,32.3,44.0,14.2,-0.9,40.9*,7.8
Cc1cc(C)nc(Sc2ccc([N+](=O)[O-])cc2[N+](=O)[O-])n1,42.7,39.4,9.4,0.2,47.1*,30.2*
C/C(=N\NC(=O)CCc1ccccc1)C1C(=O)c2ccccc2C1=O,-1.6,30.6,-3.1,13.6,4.6,/
CC(/C=N/n1c(-c2cc(C)[nH]n2)n[nH]c1=S)=C\c1ccccc1,30.7,12.4,7.9,-0.3,39.2,/
CCN1CCN(c2ccc(S(=O)(=O)N3CCCCC3)cc2NC(=O)/C=C/c2ccc(OC)c(OC)c2)CC1,-0.4,27.8,-1.4,2.5,2.8,/
COc1cccc(C(=O)Nc2ccc3c(c2)CCCN3C(=O)c2cccs2)c1OC,33.8,7.9,10.2,-0.1,26.4,/
COc1cc(/C=C/c2nc3ccccc3s2)cc(OC)c1O,37.1,-13.0,32.4,1.6,43.9*,27.3
O=S(=O)(Nc1ccccc1)c1ccc(-c2cnc(C3CC3)o2)cc1,33.7,49.5,2.7,-0.8,45.5*,-38.3
Cc1c(C#N)c(NC(=O)c2cccc(Cl)c2)n(Cc2ccccc2)c1C,8.8,7.2,5.8,-0.6,3.9,/
COc1ccc(Nc2nc(N)nc(CSC(=S)N3CCN(c4ccccc4)CC3)n2)cc1,24.3,6.9,4.3,-8.7,40.7*,9.4
N#C/C(=C/c1ccc(O)c([N+](=O)[O-])c1)C(=O)Nc1ccccc1,25.2,18.1,24.2,31.5,40.4*,22.8
S=c1nc(C2CCCCC2)n(-c2ccccc2)[nH]1,30.3,-10.3,34.4,-2.4,44.1*,24.7
Cc1ccc(NC(=O)c2sc(Cl)nc2-c2ccccc2)cc1,9.5,5.9,-7.0,22.3,4.3,/
COc1ccc(S(=O)(=O)NC(=O)C2(C)CCN2C(=O)Cc2cc(C)cc(C)c2)cc1 (stereo unspecified),/,/,/,0.0,/,/
CCOc1ccccc1NC(=S)NCCc1ccccc1,7.0,7.1,26.6,2.1,42.2*,18.0
C=CCn1nc([N+](=O)[O-])nc1Sc1cccc2cccnc12,41.1,32.9,16.0,5.2,51.7*,36.8*
Cc1cc(C)n2c(NC3CCCCC3)c(-c3cccnc3)nc2n1,/,/,/,1.1,/,/
C=CCNC(=S)N/N=C(\C)c1cccnc1,5.3,0.8,-16.8,-1.2,21.9,/
